This is a sample that favours compounds with a hit; in the whole collection about 31% have one here.
CYP2C9 act: human CYP2C9 activators, primary screen, biochemical, luminescence; Cytochrome P450 2C9 (Homo sapiens), P11712; recombinant CYP2C9, luciferin-H conversion; stronger effect = higher value; factor 1 = untreated enzyme, 0 = blocked; activation factor at 5 µM; 96,000 tested, 1.4% active; AID 1024, 2008;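 active = activation factor of 2 or more for CYP2C9 at a 5 µM dose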;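 note: 0 = sulfaphenazole-blocked wells and 1 = vehicle-only wells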
CYP2C19 inhib: blockers of cytochrome P450 2C19 activity – biochemical, luminescence, ADME assay, primary screen; inhibition, % at 5 µM; P33261; CYP2C19 Supersomes, luciferin-H EGE luminescence, 30 min; 96,000 tested, 21% active;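 active = CYP2C19 inhibition above a set limit at 5 µM in the primary screen, cut at about 50% in these data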;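 note: plate controls were negative control wells for no effect and 2.5 mM tranylcypromine positive control for full effect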
Target sequence (P33261 whole entry, looked up): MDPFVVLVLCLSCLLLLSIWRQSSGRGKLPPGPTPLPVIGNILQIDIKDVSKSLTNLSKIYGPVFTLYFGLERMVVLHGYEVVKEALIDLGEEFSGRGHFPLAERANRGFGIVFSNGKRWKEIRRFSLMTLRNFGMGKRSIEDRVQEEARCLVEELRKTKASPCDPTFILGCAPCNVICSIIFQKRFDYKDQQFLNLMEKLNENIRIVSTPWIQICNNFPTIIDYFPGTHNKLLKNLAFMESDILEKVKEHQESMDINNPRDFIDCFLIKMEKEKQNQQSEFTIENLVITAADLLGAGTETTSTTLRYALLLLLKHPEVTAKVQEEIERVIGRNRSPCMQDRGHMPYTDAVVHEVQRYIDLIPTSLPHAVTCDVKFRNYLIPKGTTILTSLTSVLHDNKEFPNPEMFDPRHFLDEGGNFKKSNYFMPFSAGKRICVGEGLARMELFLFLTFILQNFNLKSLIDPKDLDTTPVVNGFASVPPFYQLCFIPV
CYP2C19 activ: human CYP2C19 activators, primary screen, biochemical, luminescence. AID 1025, 2008. 96,000 tested, under 10 active. recombinant CYP2C19, luciferin-H EGE luminescence; stronger effect = higher value; 0 = fully inhibited enzyme, 1 = untreated enzyme. activation factor at 5 µM. Cytochrome P450 2C19 (Homo sapiens), P33261;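 active = activation factor of at least 2 at 5 µM in the primary screen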;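 note: 0 = wells with 2.5 mM tranylcypromine and 1 = vehicle-only wells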
PLAP activator: PLAP enzyme activators, biochemical, luminescence, HTS; Alkaline phosphatase, placental type (Homo sapiens), P05187; purified PLAP enzyme, luminescent substrate read-out; stronger effect = higher value; activation fold at 20 µM; 96,000 tested, 1.2% active; in the data active = activation fold above about 2
CYP2C9 inhib: blockers of cytochrome P450 2C9 activity – biochemical, luminescence, ADME assay, primary screen | CYP2C9 Supersomes, luciferin-H conversion | inhibition, % at 5 µM | AID 777, 2007 | P11712 | 96,000 tested, 20% active;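 active = blocking of liver enzyme CYP2C9 beyond about 50% at 5 µM, limit read from the data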
* marks the source's active call; other numbers are inactive results; · = not tested or not shown; ! = repeats disagree.

SMILES | CYP2C9 act | CYP2C19 inhib | CYP2C19 activ | PLAP activator | CYP2C9 inhib
O=C(O)CCN1C(=O)c2ccccc2C1=O | 0.7 | -7.6 | 1.1 | 0.8 | 28.1
CCCNS(=O)(=O)c1ccc(CCC(=O)N2CCC(C)CC2)cc1 | 0.5 | 81.5* | 0.2 | 1.2 | 51.9*
O=c1c2ccccc2nc(SCc2cn3ccsc3n2)n1-c1ccccc1F | 0 | 77.2* | 0.2 | 1.5 | 98.7*
CCOC(=O)C1=C(C)C(c2ccc(OC)cc2)NC(=S)N1 (configuration not stated) | 0.2 | 59.2* | 0.4 | 0.9 | 82.3*
COc1ccc2c(Cl)c(C(N)=O)sc2c1 | 1.2 | 1.6 | 1 | 0.9 | -16.7
COc1c(C)cc(Br)cc1C(=O)Nc1cccc(-c2nc3ncccc3o2)c1 | 0.5 | 91.7* | 0.1 | 1.4 | 54.2*
CC1CCc2ccc(F)cc2N1S(=O)(=O)c1cccs1 (configuration not stated) | 0.6 | 62.1* | 0.4 | 0.9 | 40.5
Nc1nc(N)nc(-c2ccccc2O)n1 | 1 | -0.2 | 1 | 1 | 4.9
C=CCn1c(SCC(=O)Nc2ncc(Cc3ccc(Br)cc3)s2)nnc1-c1ccncc1 | 1 | 33.1 | 0.7 | 1.3 | -0.7
O=C(CN1CCC2(CC1)OCCO2)c1c[nH]c2ccccc12 | 1 | 81.0* | 0.2 | 1 | 3.1
CCOC(=O)N1CCN(C(=O)CN2C(=O)COc3ccc(C(C)(C)C)cc32)CC1 | 1 | -5.2 | 1.1 | 1.4 | 4.8
O=C(Cn1cc(C(=O)C2CC2)c2ccccc21)NCc1ccc2c(c1)OCO2 | 0.7 | 81.4* | 0.2 | 1.1 | 31.5
COc1ccc(NC(=O)C2CCCN(S(=O)(=O)c3cnc[nH]3)C2)cc1 (configuration not stated) | 0.4 | 37.1 | 0.6 | 0.9 | 61.9*
CCOc1ccc(C2N(c3cc(Cl)ccc3OC)C(=O)C3CCCN32)cc1OC (configuration not stated) | 1.3 | 72.0* | 0.3 | 1.6 | -34.5
O=C(NCc1ccccc1)NC1(C(=O)N2CCN(c3ccccc3)CC2)CCCCC1 | 0.7 | 57.3* | 0.4 | 1.3 | 32.7
Cc1nc(N2CCN(C(c3ccccc3)c3ccccc3)CC2)[nH]c(=O)c1C | 1.1 | -1.4 | 1 | 0.9 | -5.1
Cc1ccccc1NC1C=CS(=O)(=O)C1 (configuration not stated) | 0.9 | 9.2 | 0.9 | 1 | 5.4
O=C(NN1C(=O)c2ccccc2NC1c1ccccc1OCc1ccccc1)c1ccncc1 (configuration not stated) | 0.7 | 49.3 | 0.5 | 1.3 | 32.9
CNC(=O)CSc1nnc(-c2ccco2)n1-c1ccccc1OC | 0.9 | 11.7 | 0.9 | 0.9 | 9.7
CCCCc1cc2c(c(NC(=O)CC)n1)c(=O)oc1ccccc12 | 0.9 | 9.6 | 0.9 | 0.9 | 14.7
O=C(CSCSCC(=O)NCC1CCCO1)NCC1CCCO1 (configuration not stated) | 1.1 | -17.1 | 1.2 | 1.2 | -5.9
CCOC(=O)NCC(C#CCN(CC)CC)N(CC)CC (configuration not stated) | 1.1 | -6.5 | 1.1 | 1.1 | -10.5
O=C(C1CCC1)N1CCc2cc(S(=O)(=O)NCC3COc4ccccc4O3)ccc21 (configuration not stated) | 0.8 | 17.2 | 0.8 | 0.9 | 24.6
CCOC(=O)N1CCC(Nc2ccc3nnc(-c4ccccc4)n3n2)CC1 | 0.1 | 96.3* | 0 | 1.6 | 92.9*
CCCCN(CC)c1nc(N)c(C#N)c(CC#N)c1C#N | 0.1 | 63.9* | 0.4 | 1.4 | 85.1*
SMILES | CYP2C9 act | CYP2C19 inhib | CYP2C19 activ | PLAP activator | CYP2C9 inhib
COc1ccc(-c2onc(C)c2-c2ccccc2)c(O)c1 | 0.6 | 96.0* | 0 | 0.9 | 40.6
Cc1nc(SCC(=O)OCc2ccccc2)c(C#N)c(-c2ccccc2)c1C(=O)Nc1ccccc1 | 0.4 | 19.4 | 0.8 | 1.1 | 59.4*
Cc1cccc(-c2noc(CN(C(=O)c3ccc4c(c3)OCO4)C(C)C)n2)c1 | 0.6 | 6.1 | 0.9 | 1.1 | 37.0
COC(=O)c1ccc(COC(=O)C23CC4CC(CC(O)(C4)C2)C3)o1 | 0.8 | 26.6 | 0.7 | 1.5 | 24.1
Cc1ccc(NC(=O)C2CCN(S(C)(=O)=O)CC2)cc1C | 0.9 | 16.6 | 0.8 | 0.9 | 10.5
N#CC1=C(SCC(=O)Nc2ccccc2)NC(=O)CC1c1ccc(O)cc1 (configuration not stated) | 0.7 | 70.9* | 0.3 | 0.9 | 33.6
C/C(CCc1ccc2c(c1)OCO2)=N\N=C(/N)SC1CC(=O)N(c2ccc(Cl)cc2)C1=O (configuration not stated) | 0.5 | 24.5 | 0.8 | 1.2 | 54.7*
CC(=O)c1ccc(NC(=O)C2CC(=O)N(Cc3ccccc3)C2)cc1 (configuration not stated) | 0.6 | 33.6 | 0.7 | 1 | 36.0
CCC1(CC)Cc2ccccc2C(CC(=O)N2CCOCC2)=N1 | 0.9 | 30.9 | 0.7 | 1.1 | 11.5
CCc1ccc(CCC(=O)Nc2nnc(CC)s2)o1 | 1 | 15.4 | 0.8 | 0.9 | 3.8
CC(C)(C)n1nc2c(c1NC(=O)Cc1cccc3ccccc13)CS(=O)C2 (configuration not stated) | 1 | 5.1 | 0.9 | 1.2 | 0.5
COc1ccc(-c2cc(-n3c(C(F)(F)F)nc4ccccc43)n(CCC#N)n2)cc1 | 0.3 | 62.8* | 0.4 | 1.3 | 71.7*
CCn1c(SC/C=C/c2ccccc2)nnc1-c1cnccn1 | 0.9 | 31.4 | 0.7 | 1.2 | 6.8
Cc1ccc(C(=O)N2C3C=CC(C3)C2(C(F)(F)F)C(F)(F)F)cc1 (configuration not stated) | 0.7 | 19.4 | 0.8 | 1 | 34.4
Cn1c(=O)c2c(ncn2CC(=O)Nc2ccccc2)n(C)c1=O | 1 | 9.0 | 0.9 | 0.9 | 1.9
CCCc1cc(C(=O)N(C2CCCCC2)C2CCCCC2)no1 | 0.2 | 63.7* | 0.4 | 1.4 | 81.1*
Cc1ccc(NC(=O)Cn2nc(C)c3ccccc3c2=O)cc1 | 1.1 | 13.1 | 0.9 | 1 | -7.1
O=C(CCCn1c(=S)[nH]c2cc3c(cc2c1=O)OCO3)N1CCN(c2ccccn2)CC1 | 0.5 | 1.8 | 1 | 1.3 | 46.2
CS(=O)(=O)N(CC(=O)Nc1ccc2c(c1)OCO2)Cc1ccccc1 | 0.5 | 70.1* | 0.3 | 0.9 | 47.7
COc1ccc(C)cc1NC(=O)CC(O)(C(F)(F)F)C(F)(F)F | 0.9 | 61.5* | 0.4 | 0.9 | 13.6
COc1cccc(C2c3c(oc4cc(C)c(C)cc4c3=O)C(=O)N2CCCN(C)C)c1 (configuration not stated) | 0.7 | 8.2 | 0.9 | 1.6 | 34.7
O=C(NCc1cccc(Cl)c1)c1cccc(C(F)(F)F)c1 | 1.3 | 62.3* | 0.4 | 0.7 | -31.2
Cc1ccccc1C(=O)N1CCN(c2ccc(NC(=O)c3ccco3)cc2Cl)CC1 | 0.6 | 42.6 | 0.6 | 1.6 | 43.8
Cc1ccc(C(=O)NC=C(Cl)Cl)cc1 | 1 | 10.8 | 0.9 | 1.2 | 3.5

Screening results (PubChem)
